Structures are written as SMILES. Over roughly 1,500 compounds, “activity” has its median near 2; the lowest 2% begin near -18. Many of the other results were omitted from the sample, so the lowest values are more common in it than they were. Active and inactive are the calls of the source.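 The calls were made as follows: active = inhibition of at least 40% at 10 µM; inconclusive = no clear call, values can overlap the other calls; inactive = the rest.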

The text below walks through data of PubChem BioAssay AID1347421 (Sanford-Burnham Center for Chemical Genomics, 2020).

For the assay, the target named is Sulfhydryl oxidase 1 (Homo sapiens) (UniProt O00391). Briefly: QSOX1 enzyme inhibitors, confirmation, biochemical, ROS-Glo luminescence, single concentration (AID 1347421).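 Also: 0% = DMSO wells with enzyme and 100% = wells lacking QSOX1 enzyme.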 The note with it: recombinant hQSOX1, RNase A substrate, ROS-Glo H2O2 luminescence; at 10 µM.
Sulfhydryl oxidase 1 (Homo sapiens), sequence (O00391 whole entry, looked up): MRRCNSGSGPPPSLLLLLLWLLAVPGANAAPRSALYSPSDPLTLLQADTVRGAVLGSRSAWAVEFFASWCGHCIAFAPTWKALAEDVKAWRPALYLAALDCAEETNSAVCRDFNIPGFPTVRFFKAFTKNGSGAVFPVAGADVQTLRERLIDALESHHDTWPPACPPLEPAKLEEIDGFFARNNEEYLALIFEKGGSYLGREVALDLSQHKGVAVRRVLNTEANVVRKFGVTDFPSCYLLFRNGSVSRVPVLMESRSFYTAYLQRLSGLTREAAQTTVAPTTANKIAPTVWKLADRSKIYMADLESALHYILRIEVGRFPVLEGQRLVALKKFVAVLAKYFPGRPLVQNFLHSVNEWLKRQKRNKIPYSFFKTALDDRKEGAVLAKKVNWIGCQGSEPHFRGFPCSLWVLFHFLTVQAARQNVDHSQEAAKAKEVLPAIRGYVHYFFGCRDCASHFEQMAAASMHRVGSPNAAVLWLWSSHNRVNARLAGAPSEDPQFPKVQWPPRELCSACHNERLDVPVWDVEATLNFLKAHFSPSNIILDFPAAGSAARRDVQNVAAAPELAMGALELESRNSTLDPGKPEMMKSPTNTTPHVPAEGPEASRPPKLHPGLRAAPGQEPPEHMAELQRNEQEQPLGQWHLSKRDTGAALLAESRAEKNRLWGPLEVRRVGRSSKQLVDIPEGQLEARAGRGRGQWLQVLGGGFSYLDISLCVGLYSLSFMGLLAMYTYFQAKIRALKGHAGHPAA
For the compound `CCC1=[C+]c2c(NCc3cccnc3)nc(C)nc2S1`, the activity is -5.8% (inactive).
As to `O=C(NCCCn1nnc2ccccc21)C1CCC(=O)N(CCN2CCOCC2)C1` (centres undefined), the activity was -0.4% (inactive).
For the compound `CCN(CC)C(=O)N(CC)Cc1ccccc1`, the activity is -0.2% (inactive).
The figure for `CCOc1ccc(Cl)cc1S(=O)(=O)NC(C)C` is 3.5%; for `O=C(CCN1CCCO1)N1CCCC(N2CCN(c3cccc(C(F)(F)F)c3)CC2)C1` (centres undefined) it is -0.1% (inactive).
The figure for `CC(C)Oc1cccc(NC(=O)Nc2ccccc2)c1` is 6.3%.
Take `CN(CCc1ccccn1)c1ncccc1CNC1CSCCSC1`: the activity was -4% (inactive).
For the compound `CCn1c(C2CCCO2)nc2ccccc21` (centres undefined), the activity is -18.1% (inactive).
Regarding `CCn1c(CN2CCCC2)nc2ccccc21`, the activity is -5.8% (inactive).
Regarding `CN(CCOc1ccccc1)Cc1nc(-c2ccccn2)no1`, the activity was 3.2%.
For `COc1ccc(F)cc1S(=O)(=O)NC(C)C` the value was -2% (inactive); for `CCCn1cc(CN2CCOC(CCc3ccccc3)C2)c(C)n1` (centres undefined), -1.5% (inactive); for `CN(Cc1cccs1)C(=O)c1ccc(OC2CCN(S(C)(=O)=O)CC2)c(Cl)c1`, 12.2%.
On to `COc1ccc(CNCCc2scnc2C)cc1OCC(O)CN(C)C(C)C` (centres undefined), for which the activity was found to be 7.8%.
The figure for `CS(=O)(=O)c1cccc(S(=O)(=O)NC2CCCC2)c1` is 7%; for `O=C1CCC(C(=O)N2CCC3(C=Cc4ccccc43)CC2)CN1CCc1ccccn1` (centres undefined) it is 3.8%; for `Cc1ccc(S(=O)(=O)NC2CCCCC2)cc1C(N)=O` it is -20.3% (inactive).
In the case of `CN(C)C(=O)Nc1ccc2c(c1)CCC2`, the activity was -6.3% (inactive).
Regarding `CCn1c(SCC(=O)N2CCCCCC2)nc2ccccc21`, the activity was -11.6% (inactive).
On to `CC(C)CCCC1CN(C2CCN(Cc3ccccn3)CC2)CCO1` (centres undefined), for which the activity came out at 5.9%.
In the case of `C=CCn1nnnc1NCc1ccc(F)cc1`, the activity was determined as 7.4%.
For the compound `CC(C)Oc1cccc(NC(=O)c2ccccc2Cl)c1`, the activity was -28.9% (inactive).
Consider `Cc1cnc(C)c(N2C[C@H]3OC(=O)N(C4CCCC4)[C@H]3C2)n1`, for which the activity worked out at 7.1%.
For `COc1ccc(C(N)=O)cc1S(=O)(=O)NC(C)C` the value was -19.1% (inactive); for `O=C(CCC1CCCN(Cc2ccccn2)C1)N1CCN(Cc2ccccc2)CC1` (centres undefined), -0.9% (inactive); for `O=C(NC(=O)N1CCCCCC1)c1ccc(Cl)cc1`, -10.3% (inactive).
Consider `CCOC(=O)C1CCN(C(=O)CCc2ccc(OC)cc2)CC1`, for which the activity was -2% (inactive).
For `CC1CCN(Cc2nnnn2CCCC(=O)N(C)CCC(O)c2ccccc2)CC1` (centres undefined) the value was 7.2%.
The figure for `O=C(Nc1ccccc1N1CCN(C(=O)c2ccc(Cl)cc2)CC1)c1ccco1` is 0.8%; for `O=C(Nc1cccc(-n2cccn2)c1)C1CCCN1Cc1cnc[nH]1` (centres undefined) it is -25.6% (inactive); for `NC(=O)C1CCCN(Cc2cn(-c3ccccc3)nc2-c2ccc3c(c2)OCO3)C1` (centres undefined) it is -1.5% (inactive).
For the compound `c1ccc(CNc2ccc(NCc3ccccc3)nn2)cc1`, the activity was -8.7% (inactive).
For `CN1CCN(C(=O)CCC2CCCN(C(=O)Cc3ccc4c(c3)OCO4)C2)CC1` (centres undefined) the value was 0.8%.
`Cc1ccc(S(=O)(=O)N2CCN(c3ccccc3)CC2)cc1C(N)=O`: the activity was 1.7%.
Take `CSCc1ccc(C(=O)N2CCC3(CCCN(CC(C)(C)C)C3)C2)o1` (centres undefined): the activity was -0.7% (inactive).
For `CCN(CC)C(=O)C1CCCN(Cc2nc(-c3ccc(Cl)cc3)oc2C)C1` (centres undefined) the value was 4.3%; for `CN(Cc1n[nH]c2c1CCCCC2)CC1(c2cccc(F)c2)CCOC1` (centres undefined), 4%.
The figure for `CC(NC(=O)CSc1nc(O)cc(=O)[nH]1)c1ccccc1` (centres undefined) is -17.8% (inactive); for `O=C(Nc1ccc2c(c1)OCCO2)c1ccc(=O)[nH]n1` it is -1.3% (inactive).
For `Cc1ccc(NC(=O)c2cc(C)c(C)o2)cc1C` the value was -0.4% (inactive); for `COc1cccc(CC2CN(C3CCSCC3)CCO2)c1` (centres undefined), 10.9%; for `C=CCCC(=O)N1CCC2(CCCN(Cc3ccc(F)c(F)c3)C2=O)C1` (centres undefined), -1.3% (inactive).
`CCC1=[C+]c2c(nc(C)nc2N2CCOCC2)S1`: the activity was -20.3% (inactive).
In the case of `OC(COc1ccccc1CNCCc1ccccn1)CN1CCSCC1` (centres undefined), the activity came out at 5.9%.
The figure for `O=C(NCCCOc1cccnc1)C1CCC(=O)N(CCCc2ccccc2)C1` (centres undefined) is 12.4%.
Take `CC(C)OCCNC(=O)c1cc(COc2cccc3cccnc23)on1`: the activity was 2.2%.
For `Cc1oc(-c2cccs2)nc1CN(C)C(C)c1cccs1` (centres undefined) the value was 2.7%; for `O=C(Cc1ccccc1F)Nc1ccc2c(c1)CN(Cc1ccoc1)CC2`, -1.9% (inactive).
The figure for `COCCn1c(CN(C)Cc2cccnc2)cnc1S(=O)(=O)CC(C)(C)C` is 7.7%; for `CCOC(=O)N1CCC(N2CCOC(CC3CCCCC3)C2)CC1` (centres undefined) it is 6.1%.
For the compound `Cn1nc(C(=O)N2CCc3ccccc32)c2ccccc2c1=O`, the activity is -5.3% (inactive).
Turning to `O=C1N(CC2CCCCC2)CCCC1(O)CN1CCCOCC1` (centres undefined), the activity was 4.1%.
For `CSc1ncc(CN2CCCC(C(=O)c3cccc(OC(C)C)c3)C2)cn1` (centres undefined) the value was 8.6%.
The figure for `O=C1COc2ccc(S(=O)(=O)N3CCc4ccccc43)cc2N1` is 2.6%.
As for `O=C(Nc1cccc(-n2cnnn2)c1)C1CCCN1CCCC(F)(F)F` (centres undefined), the activity is -2.9% (inactive).
As for `O=C(O)c1cn(CCOc2ccccc2)c2ccccc12`, the activity was -13.2% (inactive).
The figure for `CC(C)Oc1cccc(C(=O)Nc2ccc3[nH]c(=O)[nH]c3c2)c1` is 5.2%; for `CC(=O)Oc1ccc(/C=C/c2ccc3ccccc3n2)cc1Cl` it is 55.2% (active).
On to `CSc1ncc(Cl)c(C(=O)Nc2ccc(Br)cc2)n1`, for which the activity was -12.9% (inactive).
Turning to `c1ccc(-c2noc(CN3CCN(Cc4ccc5c(c4)OCO5)CC3)n2)cc1`, the activity was found to be 7.5%.
`COc1ccc(CNCCn2cccn2)c(OCC(O)CN2CCCC2)c1` (centres undefined): the activity was determined as 1.2%.
For `COc1ccc(C(=O)C2CCCN(Cc3ccc4cc(F)ccc4n3)C2)cc1OC` (centres undefined) the value was 1.1%.
The figure for `O=C1N(CC2CC2)CCCC12CCN(Cc1cccc(-n3cccn3)c1)C2` (centres undefined) is -0.7% (inactive); for `CC(=O)n1nc(NCc2ccccc2)nc1NCc1ccccc1` it is -22% (inactive).
For `COc1cccc(CN2CCNC(=O)C2CC(=O)NC2CCCCCCC2)c1` (centres undefined) the value was 2.4%.
Consider `O=C(CC1C(=O)NCCN1Cc1ccccn1)NC1C2CC3CC(C2)CC1C3` (centres undefined), for which the activity is -4.8% (inactive).
Consider `COc1cccc(C(=O)C2CCCN(Cc3ccc4cccc(F)c4n3)C2)c1` (centres undefined), for which the activity is -23.5% (inactive).
For the compound `O=C(Cn1ccnc1)N(CC1CCN(C2Cc3ccccc3C2)CC1)CC1CCCO1` (centres undefined), the activity was 7.8%.
On to `Cc1cc(C)c(C(=O)N2CCCC(CCC(=O)N(C)CCc3ccccn3)C2)c(=O)[nH]1` (centres undefined), for which the activity was determined as 7.3%.
